Reference: PubChem BioAssay (Tox21)
Several values for one entry are separate records, joined by “and”; a condition that tells them apart may be missing. Equal entries are not always repeated. Records with an inconclusive call do not appear. Entries that show only a call come without a potency. Some compounds were tested as several samples or in several runs, with calls that do not always agree. Activity calls are given as the source filed them. The call rests on the fitted dose curve; in most records, active means well fitted activation curve with a large enough effect in the repeat runs; inconclusive means weak or mixed curves; inactive means flat fitted curve, though single readings scatter.
Potency means the concentration at half of the fitted maximal effect.

Experiment: A CellTox Green Cytotoxicity Assay to monitor cytotoxicity in HepG2 cells - 24 hour (AID 1224878); further: nearly all actives have a fitted effect of over 45% in size
Settings: CellTox Green fluorescence; series mostly up to 76.8 µM
Excerpt: National Center for Advancing Translational Sciences [NCATS]
NIH Chemical Genomics Center [NCGC]
U.S. Environmental Protection Agency [EPA]
National Institutes of Environmental Health Sciences [NIEHS]
National Toxicology Program [NTP]
Cell-based models are critical for drug discovery. Determining the natural cytotoxic effects resulting from test compounds is an essential research activity. A CellTox Green Cytotoxicity Assay to monitor cytotoxicity in real time of continues cell culture during 40 hours of the compound treatment was used to screen Tox21 10K library compounds in HepG2 cells. CellTox Green Cytotoxicity Assay is a nonlytic, homogeneous, biofluorescent method to measure cytotoxicity in cell culture after experimental manipulation. The assay system uses a proprietary asymmetric cyanine dye that is excluded from viable cells but preferentially stains the dead cell's DNA. […] Viable cells produce no appreciable increases in fluorescence. Therefore, the fluorescence signal produced by the binding interaction with dead cell DNA is proportional to cytotoxicity.
The mixture of HepG2 cell suspension and reagents were dispensed at 600cells/6 ul/well in 1536-well tissue culture treated black solid bottom plates using a Multidrop dispenser. After the assay plates were incubated at a 37 C/5% CO2 incubator for 5 hours, 23 nL of compounds dissolved in DMSO, positive and negative controls was transferred to the assay plate by a pintool work station. The plates were incubated at 37 C for 40 hours. The fluorescence intensity were measured at 0h, 8h, 16h, 24h, 32h and 40h time points using ViewLux plate reader during compound treatment.
With Cc1cc(-c2cc(C)c(N)c(C)c2)cc(C)c1N the Potency was “inactive”. For Cc1ccc(N)cc1Cl, the Potency was “inactive”. With C1CN2CCN1CC2 the Potency was “inactive and 21.9 µM (active)”. For Clc1ccc(Cl)cc1, the Potency was “inactive”. In the case of c1ccc2c(c1)Oc1ccccc1O2, the Potency is reported as “inactive”. With NCCc1ccc(O)cc1 the Potency was “inactive”. With COC(=O)NC(=S)Nc1ccccc1NC(=S)NC(=O)OC the Potency was “inactive”. For Nc1ccc(Oc2ccc(N)cc2)cc1, the Potency was “inactive”. For O=C1CCCN1, the Potency was “inactive”. With c1ccc(OP(Oc2ccccc2)Oc2ccccc2)cc1 the Potency was “inactive”. With O=c1[nH]c2ccccc2c(=O)o1 the Potency was “inactive”. For O=c1[nH]c(=O)[nH]c(=O)[nH]1, the Potency was “inactive”. For CCCN(CCC)c1c([N+](=O)[O-])cc(C(F)(F)F)cc1[N+](=O)[O-], the Potency was “inactive”. For Cc1ccc(N)cc1N, the Potency was “inactive”. With CC1OC(C)OC(C)O1 (stereo not given) the Potency was “inactive”. For CC(NC(C)(C)C)C(=O)c1cccc(Cl)c1 (stereo not given), the Potency was “inactive”. In the case of CCCN(CCC)N=O, the Potency is reported as “inactive”. For O=S(=O)(c1ccc(O)cc1)c1ccc(O)cc1, the Potency was “inactive”. With Cc1ccccc1O the Potency was “inactive”. In the case of O=c1n(Cl)c(=O)n(Cl)c(=O)n1Cl, the Potency is reported as “inactive”. With CC(C)OC(=O)Nc1ccccc1 the Potency was “inactive”. For O=Cc1cccc(Oc2ccccc2)c1, the Potency was “inactive”. For CCCCCCCCCCCC#N, the Potency was “inactive and 45.2 µM (active)”. With CCN(CC)c1ccccc1 the Potency was “inactive”. For CCOP(OCC)OCC, the Potency was “inactive”. For Cc1cccc([N+](=O)[O-])c1, the Potency was “inactive”. For ClCCBr, the Potency was “inactive”. With [O-][Cl+2]([O-])O the Potency was “inactive”. In the case of CCOC(=O)c1ccccc1C(=O)OCC, the Potency is reported as “inactive”. In the case of Cn1cc(-c2ccccc2)c(=O)c(-c2cccc(C(F)(F)F)c2)c1, the Potency is reported as “inactive”. With Cc1cc(Cl)ccc1O the Potency was “inactive”. In the case of OC(O)C(Cl)(Cl)Cl, the Potency is reported as “inactive”. In the case of CCNc1nc(NC(C)C)nc(SC)n1, the Potency is reported as “inactive”. With COCCl the Potency was “inactive”. For CCC[N+](=O)[O-], the Potency was 24.1 µM (active) and inactive. With CCCCN(CC)C(=O)SCCC the Potency was “inactive”. In the case of ClCc1cccnc1, the Potency is reported as “inactive”. In the case of Nc1ccc(Br)cc1, the Potency is reported as “inactive”. For Oc1ccccc1Cl, the Potency was “inactive”. For C#CC(C)(C)NC(=O)c1cc(Cl)cc(Cl)c1, the Potency was “inactive”.
